Data: the supplement of paper PMC9694430
Structures can show the parent of a compound that is named as a salt.

What was measured:
Assay in all cases: thermal shift delta Tm vs DMSO control; higher = stronger stabilization (binding)
Conditions in all cases: 12.5 µM; protein concentration 2 µM
LOC_OS01G01410-cb001 = test system: LOC_OS01G01410-cb001
Procedure, shortened: (§1)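 Thermal shift values come from differential scanning fluorimetry on purified rice kinase domains made in E. coli, with melting temperatures obtained from Boltzmann fits. Samples of 19.5 μl held 2 μM kinase, 100 mM potassium phosphate pH 7.5, 150 mM NaCl, 10% glycerol, 5 × SYPRO Orange and compound in DMSO, and were heated from 25°C to 95°C at 0.05°C/s. Each shift is a triplicate mean relative to the DMSO-only protein sample.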

LOC_OS01G02750-cb003 = test system: LOC_OS01G02750-cb003
Procedure, shortened: as §1

LOC_OS01G10900-cb004 = test system: LOC_OS01G10900-cb004
Procedure, shortened: as §1

LOC_OS01G13800-cb001 = test system: LOC_OS01G13800-cb001
Procedure, shortened: as §1

LOC_OS01G14860-cb001 = test system: LOC_OS01G14860-cb001
Procedure, shortened: as §1

LOC_OS01G21960-cb002 = test system: LOC_OS01G21960-cb002
Procedure, shortened: as §1

LOC_OS01G48390-cb002 = test system: LOC_OS01G48390-cb002
Procedure, shortened: as §1

LOC_OS01G51400-cb002 = test system: LOC_OS01G51400-cb002
Procedure, shortened: as §1

LOC_OS01G52050-cb004 = test system: T1, LOC_OS01G52050-cb004
T1 sequence (whole entry): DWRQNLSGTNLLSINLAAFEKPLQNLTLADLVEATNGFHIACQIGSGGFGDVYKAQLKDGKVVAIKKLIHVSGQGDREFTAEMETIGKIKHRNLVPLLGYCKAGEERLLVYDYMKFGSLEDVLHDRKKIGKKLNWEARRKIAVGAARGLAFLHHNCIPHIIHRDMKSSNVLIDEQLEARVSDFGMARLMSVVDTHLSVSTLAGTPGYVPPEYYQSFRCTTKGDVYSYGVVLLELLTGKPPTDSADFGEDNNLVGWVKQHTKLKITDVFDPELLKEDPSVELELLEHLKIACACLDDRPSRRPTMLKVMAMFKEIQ
Procedure, shortened: as §1

LOC_OS01G57100-cb003 = test system: LOC_OS01G57100-cb003
Procedure, shortened: as §1

LOC_OS01G60330-cb001 = test system: LOC_OS01G60330-cb001
Procedure, shortened: as §1

LOC_OS01G60700-cb002 = test system: LOC_OS01G60700-cb002
Procedure, shortened: as §1

LOC_OS01G63280-cb003 = test system: LOC_OS01G63280-cb003
Procedure, shortened: as §1

LOC_OS01G67340-cb003 = test system: LOC_OS01G67340-cb003
Procedure, shortened: as §1

LOC_OS01G70970-cb002 = test system: LOC_OS01G70970-cb002
Procedure, shortened: as §1

LOC_OS02G07810-cb001 = test system: LOC_OS02G07810-cb001
Procedure, shortened: as §1

LOC_OS02G08530-cb003 = test system: LOC_OS02G08530-cb003
Procedure, shortened: as §1

LOC_OS02G14120-cb001 = test system: LOC_OS02G14120-cb001
Procedure, shortened: as §1

LOC_OS02G17970-cb001 = test system: LOC_OS02G17970-cb001
Procedure, shortened: as §1

LOC_OS01G39600-cb002 = test system: LOC_OS01G39600-cb002
Procedure, shortened: as §1
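Further: purified Escherichia coli-expressed rice kinase domain construct.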

| SMILES | thermal shift delta Tm (LOC_OS01G01410-cb001) [°C] | thermal shift delta Tm (LOC_OS01G02750-cb003) [°C] | thermal shift delta Tm (LOC_OS01G10900-cb004) [°C] | thermal shift delta Tm (LOC_OS01G13800-cb001) [°C] | thermal shift delta Tm (LOC_OS01G14860-cb001) [°C] | thermal shift delta Tm (LOC_OS01G21960-cb002) [°C] | thermal shift delta Tm (LOC_OS01G48390-cb002) [°C] | thermal shift delta Tm (LOC_OS01G51400-cb002) [°C] | thermal shift delta Tm (LOC_OS01G52050-cb004) [°C] | thermal shift delta Tm (LOC_OS01G57100-cb003) [°C] | thermal shift delta Tm (LOC_OS01G60330-cb001) [°C] | thermal shift delta Tm (LOC_OS01G60700-cb002) [°C] | thermal shift delta Tm (LOC_OS01G63280-cb003) [°C] | thermal shift delta Tm (LOC_OS01G67340-cb003) [°C] | thermal shift delta Tm (LOC_OS01G70970-cb002) [°C] | thermal shift delta Tm (LOC_OS02G07810-cb001) [°C] | thermal shift delta Tm (LOC_OS02G08530-cb003) [°C] | thermal shift delta Tm (LOC_OS02G14120-cb001) [°C] | thermal shift delta Tm (LOC_OS02G17970-cb001) [°C] | thermal shift delta Tm (LOC_OS01G39600-cb002) [°C] |
| --- | --- | --- | --- | --- | --- | --- | --- | --- | --- | --- | --- | --- | --- | --- | --- | --- | --- | --- | --- | --- |
| CCCCCCCCc1ccc(CCC(N)(CO)CO)cc1 [Fingolimod (FTY720) HCl] | -0.88 | 0.17 | -0.2 | -1.96 | -1.24 | -0.97 | -0.85 | -1.12 | -0.88 | 0.23 | 0.41 | 0.6 | -1.03 | -0.42 | -0.82 | -1.73 | -0.4 | -0.78 | -0.74 |  |
| O=C(NCc1cccc(O)c1)Nc1nc(-c2ccncc2)cs1 | 1 | 1.02 | 0.6 | -0.25 | 1.72 | 1.09 | 1.48 | 0.4 | 1.09 | 0.7 | 0.56 | 1.38 | -0.09 | 0.16 | 0.57 | 1.03 | 1.04 | 0.87 | 0.34 |  |
| CS(=O)(=O)CCNCc1ccc(-c2ccc3ncnc(Nc4ccc(OCc5cccc(F)c5)c(Cl)c4)c3c2)o1 [Lapatinib] | 3.23 | 7.61 | 1.97 | 0.94 | 1.79 | 2.25 | 1.79 | 1.92 | 6.04 | 3.37 | 6.75 | 1.03 |  | 1.58 | 1.28 | 1.88 | 1.24 | 0.15 | 1.82 | 3.93 |
| CC(C)(C)c1cc(/C=C(\C#N)C(N)=S)cc(C(C)(C)C)c1O [Tyrphostin AG 879] | 2.99 | 5.43 | 4.19 | 2.01 | 2.28 | 1.97 | 1.74 | 0.42 | 4.16 | 5.01 | 3.04 | 4.7 |  |  | 2.23 | 2.55 | 2.78 | 4.98 | 3.25 |  |
| C=CC(=O)Nc1cccc(Oc2nc(Nc3ccc(N4CCN(C)CC4)cc3)ncc2Cl)c1 | 4.21 |  | 3.56 | 0.23 | 1.91 | 1.42 | 7.69 | 1.75 | 3.38 | -0.75 | 1.82 | 0.8 | 0.27 | -0.1 | 3.9 | 0.94 | 2.58 | 8.31 | 0 | 3.8 |
| CN1CCCN(C(=O)c2cccc(-c3ccc(/C=C4/C(=O)Nc5ccc(Cl)cc54)o3)c2)CC1 | 2.05 | 1.47 | 2.9 | 0.13 | 4.25 | 1.58 | 1.96 | 0.12 | 0.58 | 1.45 | 3.07 | 1.97 | 1.12 | 0.39 | 1.61 | 0.97 | 3.51 | 3.94 | 1.03 |  |
| Cc1cc([C@@H](C)Nc2ccccc2C(=O)O)c2nc(N3CCOCC3)cc(=O)n2c1 | 0.29 | 1.55 | 0.27 | 0.31 | 0.56 | 1.03 | 0.29 | 0.07 | 0.43 | 1.15 | 0.75 | 0.5 | 0.68 | -0.15 | 0 | 1.33 | 0.42 | -0.15 | 0.98 | 0.03 |
| O=C(O[C@@H]1Cc2c(O)cc(O)cc2O[C@@H]1c1cc(O)c(O)c(O)c1)c1cc(O)c(O)c(O)c1 [(-)-Epigallocatechin Gallate] | 0.41 |  | -1.77 | 3.77 | 3.47 | 4.17 | 1.57 | 0.81 | 2.23 | 13.4 | 0.66 | -5.2 |  | 1 | -0.02 | 3.56 | -2.15 | 0.07 |  | 1.4 |
| Nc1nccc(Oc2ccc(NC(=O)c3c[nH]cc(-c4ccc(F)cc4)c3=O)cc2F)c1Cl | 1.82 | 5.03 | 3.07 | 0.39 | 5.69 | 1.58 | 2.63 | 0.87 | 2.83 | 2.6 | 1.42 | 1.09 | 7.56 | 2.23 | 6.22 | 1.41 | 2.08 | 8.06 | 1.52 |  |
| Cc1cccc(Nc2nc(NC3CCCCC3N)ncc2C(N)=O)c1 (stereo not drawn) | 0.04 | 1.48 | 0.43 | -0.24 | 1.5 | 1.75 | 0.09 | 0.29 | 6.64 | 2.09 | 1.38 | 1.44 | 0.64 | 2.38 | 2.39 | -0.08 | 4.25 | 4.75 | 0.86 | 0.32 |
| Cc1cc(O)c2c(c1)C(=O)c1cccc(O)c1C2=O [Chrysophanic Acid] | -0.01 | -3.42 | 1.45 | 0.25 | 0.31 | 0.83 | 1.12 | -0.16 | -0.47 | 5.05 | 0.02 | 0.52 |  |  | -3.4 | 0.6 | -0.63 | -2.71 | 1.94 |  |
| O=C1Nc2ccc(I)cc2/C1=C/c1cc(Br)c(O)c(Br)c1 | 5.94 | 0.5 | 6.08 | 2.56 | 5.73 | 5.54 | 2.41 | 0.7 | 3.09 | 7.97 | 7.94 | 2.48 |  |  | 2.79 | 3.4 | 4.19 | 5.66 | 3.87 | 25.1 |
